# Compounds with a hit are over-represented: about 1.6% of the library has one in this group of screens.
# KCNQ2 enhance = potentiators of rat KCNQ2 potassium channel | Potassium voltage-gated channel subfamily KQT member 2 (Rattus norvegicus), O88943 | CHO-K1 KCNQ2, FluxOR thallium flux fluorescence; hits give high values | B-score at 10 µM | 0.54% of 310,000 active;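 active = fluorescence ratio B-score at least 3 SD of library B-scores, with initial fluorescence B-score within 3 of them, cut at about 5.3 in these data; same plate scores as AID 2156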;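 also: B-score of peak minus minimum over baseline fluorescence ratio after K+ and Tl+ stimulus; positive B-score means potentiation of KCNQ2 with more thallium influx and brighter signal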
# KCNQ2 inh = rat KCNQ2 potassium channel inhibitors, primary screen, cell-based, CHO-K1, FluxOR thallium flux, B-score. Potassium voltage-gated channel subfamily KQT member 2 (Rattus norvegicus), O88943. 20 min; hits give low values. B-score at 10 µM. 1.1% of 310,000 active. AID 2156, 2009;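 active = fluorescence ratio B-score at most minus 3 library SDs, with starting brightness B-score within 2 library SDs, cut at about -5.5 in these data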
# The depositor's hits bear a star; i = inactive; nt = no result given.
SMILES,KCNQ2 enhance,KCNQ2 inh
CCN1/C(=C/c2ccc3ccccc3[n+]2CC)C=Cc2ccccc21,-15,-15*
COc1ccc(-c2c[n+]3c4n2CCCCC4=C(c2ccccc2)C3)cc1,-6.2,-6.2*
Cc1ccc(Cl)cc1NC(=O)COC(=O)CC1CC2CCC1C2 (centres undefined),nt,i
Cc1cccc(NC(=O)CSc2nnc(CNC(=O)c3cccs3)o2)c1C,nt,i
Cc1ccccc1NS(=O)(=O)c1cc(C(=O)NCCSC2CCCCC2)ccc1C,-5.8,-5.8*
O=[N+]([O-])c1ccc(Nc2nc(N/N=C\c3ccc4c(c3)OCO4)nc(N3CCCCC3)n2)cc1,-5.8,-5.8*
COc1ccc2c(Cl)c(C(=O)NN3CCN(C)CC3)sc2c1,nt,i
CCC(C)(C)NC(=O)CSc1nc(Cc2ccccc2)nc2ccccc12,-6.3,-6.3*
Cc1ccc(C)c(-c2cc(C(=O)Nc3cccnc3)c3ccccc3n2)c1,-6.3,-6.3*
Cc1cc(C)c2nc(N(CCN(C)C)C(=O)c3ccc4ccccc4c3)sc2c1,-6,-6*
CCc1cccc2c1Sc1ccccc1CC2N1CCNCC1 (centres undefined),nt,i
CC1(C)C2CCC1(CS(=O)(=O)N1CCC(C(=O)O)CC1)C(=O)C2 (centres undefined),nt,i
O=C(NC(=S)N(CCc1ccccc1)CCc1ccccc1)c1ccco1,16*,i
COc1ccc(CCN(C(=O)c2snc(C(N)=O)c2N)C(C)C(=O)NC2CCCCC2)cc1OC (centres undefined),1.4,i
Cc1cc(C)c2nc(-c3cccnc3)cc(C(=O)NC(C)c3cnn(C)c3C)c2c1 (centres undefined),-8,-8*
c1ccc(CCNc2ncnc3ccccc23)cc1,nt,i
Cc1cccc(NC(=O)CCNC(=O)c2ccco2)c1C,nt,i
COc1ccc(CNC(=S)NCc2ccc(Cl)cc2)cc1OC,nt,i
CCCOP(=O)(c1ccc(N(C)C)cc1)C(O)c1c(Cl)cccc1Cl (centres undefined),0.59,i
O=C(NC1=C(NC2CCS(=O)(=O)C2)C(=O)c2ccccc2C1=O)c1ccccc1 (centres undefined),6.2*,i
Cc1ccc(C(=O)N2CCOCC2)cc1S(=O)(=O)N1CCCCC1,0.97,i
Cc1oc2ccc(OCc3ccc(F)cc3Cl)cc2c1C(=O)O,7*,i
CC(=O)c1cccc(OCc2cc(C(=O)NC3CCN(Cc4ccccc4)CC3)no2)c1,6.3*,i
Cc1ccc(-c2csc3ncn(-n4c(C)ccc4C)c(=O)c23)o1,-6.6,-6.6*
CCc1[nH]nc(C(=O)N2CCCC(Nc3cccc(F)c3)C2)c1C (centres undefined),0.76,i
SMILES,KCNQ2 enhance,KCNQ2 inh
COc1ccc(C(=O)NC2CC2)cc1OC1CCN(C(C)CSC)CC1 (centres undefined),nt,i
Cc1nc2c(-c3ccc(F)cc3)c(C)nn2c(C)c1CCC(=O)N1CCN(c2ccccc2)CC1,nt,i
Cn1c(CNC(=O)CCNC(=O)c2ccccc2)cc(=O)n(C)c1=O,0.03,i
Cc1ccc(NC(=O)CN(C)CC(=O)NC2CCCc3ccccc32)cc1 (centres undefined),nt,i
CC(Oc1cccc(Cl)c1)C(=O)Nc1cc(S(=O)(=O)N2CCOCC2)ccc1N1CCCC1 (centres undefined),nt,i
CCOC(=O)N1CCC(N(CCCOC)C(=O)Nc2cccc(OC)c2)CC1,nt,i
Cc1cccc(OCCCOc2cccc3cccnc23)c1C,nt,i
CCOC(=O)c1ccc(C(=S)N2CCCC2)cc1,0.41,i
CC(=O)c1cc2c(cc1NC(=O)Nc1cccc(Cl)c1)OCCO2,-6.3,-6.3*
Cc1cc(C)c(S(=O)(=O)N(C)CC(=O)NCCCn2ccnc2)c(C)c1,nt,i
CCOC(=O)c1sc(-c2ccc(Cl)cc2Cl)nc1O,nt,i
CC1CCCCN1C(=O)c1cc2nc(-c3ccccc3)cc(-c3ccccc3)n2n1 (centres undefined),-5.7,-5.7*
Cc1onc(-c2ccccc2)c1C(=O)Nc1nnc(CC(C)C)s1,0.06,i
CCOC(=O)c1c(N)sc2c(OCC)c(Br)ccc12,2.1,i
COC(=O)CNC(c1ccccc1)c1cc(C)ccc1NS(=O)(=O)c1ccc(C)cc1 (centres undefined),nt,i
N=c1n(CCN2CCCC2)c2ccccc2n1CC(O)c1ccco1 (centres undefined),0.01,i
CCOC(=O)C1C(=O)C=C(c2ccc([N+](=O)[O-])cc2)CC1c1ccccc1 (centres undefined),nt,i
O=C(NCCN1CCCC1)c1ccc2c(c1)N(Cc1ccccc1)C(=O)c1ccccc1S2(=O)=O,0.58,i
Cc1cc(Br)c(NC(=O)CCl)c(Br)c1,6*,i
CCN(CC)c1ccc2cc(S(=O)(=O)c3ccc(Cl)cc3)c(=O)oc2c1,-6.2,-6.2*
O=C(COC(=O)/C=C/c1ccc(C(F)(F)F)cc1)NCC1CCCCC1,0.7,i
COc1ccc2nc(/N=C/c3c(C)[nH]n(-c4ccc(C)cc4)c3=O)sc2c1,21*,i
Cc1nc2c(c(=O)n1CCC1=CCCCC1)c1nc3ccccc3nc1n2/N=C/c1ccco1,-7.7,-7.7*
O=C(Nc1ccc2c(c1)OCCO2)c1cc2sccc2n1Cc1ccc(F)cc1,-6.1,-6.1*
O=C(CCNc1ccc(F)cc1)c1cccc([N+](=O)[O-])c1,nt,i
SMILES,KCNQ2 enhance,KCNQ2 inh
COc1ccccc1CNC(=O)COc1ccccc1C,nt,i
CCn1c2ccc(C)cc2c2n[nH]c(=S)nc21,0.24,i
CSc1ccc(/C=C(/NC(=O)c2ccco2)C(=O)N2CCOCC2)cc1,nt,i
Cc1cccc2c1OCC/C2=N\NC(=O)COc1ccccc1,-7.3,-7.3*
CCOC(=O)C1=C(COC(=O)/C=C/c2cccc(OC)c2OC)NC(=O)NC1C (centres undefined),0.65,i
O=C(COC(=O)C1(c2ccc(Cl)cc2)CCCC1)N1CCc2ccccc21,-7.3,-7.3*
Cc1ccc(S(=O)(=O)NCC2COc3ccccc3O2)cc1 (centres undefined),nt,i
CCN(CC)c1ccc(CNCc2cccs2)cc1,nt,i
O=C(NC1CCCN(CCc2ccccc2)C1)C1CCCC1 (centres undefined),-6.8,-6.8*
CCCOc1ccc(S(=O)(=O)n2cc(F)c(=O)[nH]c2=O)cc1,1.1,i
Cc1cc(C)c(NC(=O)C2CCCCN2C)c(C)c1 (centres undefined),nt,i
CC1C(=O)C(C)C(c2ccc(Br)cc2)NC1c1ccc(Br)cc1 (centres undefined),-6.3,-6.3*
COc1ccc(/C=C2\CCC/C(=C\C=N\N(C)C)C2=O)cc1,nt,i
CCOc1ccc(CCNC(=O)CN2C(=O)c3cccnc3Oc3ccc(Cl)cc32)cc1,nt,i
